Results: publication PMC7862700, “An all-to-all approach to the identification of sequence-specific readers for epigenetic DNA modifications on cytosine”

Tests used:
Assay in all cases: DAPPL (digital affinity profiling via proximity ligation, sequencing); 10 mM Tris-HCl pH 7.5, 50 mM NaCl, 1 mM DTT, 4% glycerol, room temperature, 30 min; GST-TFs on glutathione beads, 16-mer random dsDNA library, 0.1% formaldehyde crosslink after washing; high values mean tight binding
Conditions in all cases: protein: recombinant; tags: N-terminal GST; dsDNA, one strand shown
ERF = molecular target: T1, ERF (Homo sapiens, UniProt P50548 1-548)
T1 sequence: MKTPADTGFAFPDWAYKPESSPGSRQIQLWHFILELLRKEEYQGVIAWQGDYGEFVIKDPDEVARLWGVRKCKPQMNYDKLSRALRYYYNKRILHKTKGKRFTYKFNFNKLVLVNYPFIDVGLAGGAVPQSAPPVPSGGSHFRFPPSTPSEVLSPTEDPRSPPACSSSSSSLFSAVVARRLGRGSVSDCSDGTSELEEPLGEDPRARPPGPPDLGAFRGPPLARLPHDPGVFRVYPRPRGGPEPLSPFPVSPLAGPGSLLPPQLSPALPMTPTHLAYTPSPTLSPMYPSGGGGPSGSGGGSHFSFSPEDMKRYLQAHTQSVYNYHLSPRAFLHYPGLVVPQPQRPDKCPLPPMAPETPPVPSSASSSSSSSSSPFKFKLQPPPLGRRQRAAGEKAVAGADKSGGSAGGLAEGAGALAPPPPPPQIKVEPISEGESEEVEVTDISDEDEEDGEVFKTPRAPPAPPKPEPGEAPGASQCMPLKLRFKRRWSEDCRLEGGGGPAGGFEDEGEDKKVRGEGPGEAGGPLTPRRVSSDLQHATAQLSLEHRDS
Method in brief: (§1)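 A tag-only sample was pooled with DNA-barcoded human transcription factors that had been expressed in yeast as GST fusions and captured on glutathione beads. The pools were incubated for 30 min at room temperature with 200 nmole of a random double-stranded 16-mer DNA library in Tris/NaCl/DTT/glycerol buffer, then washed, crosslinked with 0.1% formaldehyde, proximity-ligated (BsaI/T4 ligase, 1 h, 37 °C), PCR-amplified and sequenced on an Illumina NextSeq500. Binding signal is each hexamer's read frequency for a factor divided by its frequency for the tag-only sample.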

ETV3L = molecular target: T2, ETV3L (Homo sapiens, UniProt Q6ZN32 1-361)
T2 sequence: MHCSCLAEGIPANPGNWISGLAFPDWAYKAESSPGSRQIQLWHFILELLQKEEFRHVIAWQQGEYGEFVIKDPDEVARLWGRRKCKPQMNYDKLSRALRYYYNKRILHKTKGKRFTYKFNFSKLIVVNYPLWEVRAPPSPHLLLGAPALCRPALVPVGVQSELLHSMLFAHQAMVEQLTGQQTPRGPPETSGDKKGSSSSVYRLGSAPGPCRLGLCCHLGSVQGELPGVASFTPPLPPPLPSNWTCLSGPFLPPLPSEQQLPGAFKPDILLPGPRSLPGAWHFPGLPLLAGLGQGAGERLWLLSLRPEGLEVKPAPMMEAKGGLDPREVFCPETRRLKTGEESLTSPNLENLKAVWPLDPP
Method in brief: as §1

ETS2 = molecular target: T3, ETS2 (Homo sapiens, UniProt P15036 1-469)
T3 sequence: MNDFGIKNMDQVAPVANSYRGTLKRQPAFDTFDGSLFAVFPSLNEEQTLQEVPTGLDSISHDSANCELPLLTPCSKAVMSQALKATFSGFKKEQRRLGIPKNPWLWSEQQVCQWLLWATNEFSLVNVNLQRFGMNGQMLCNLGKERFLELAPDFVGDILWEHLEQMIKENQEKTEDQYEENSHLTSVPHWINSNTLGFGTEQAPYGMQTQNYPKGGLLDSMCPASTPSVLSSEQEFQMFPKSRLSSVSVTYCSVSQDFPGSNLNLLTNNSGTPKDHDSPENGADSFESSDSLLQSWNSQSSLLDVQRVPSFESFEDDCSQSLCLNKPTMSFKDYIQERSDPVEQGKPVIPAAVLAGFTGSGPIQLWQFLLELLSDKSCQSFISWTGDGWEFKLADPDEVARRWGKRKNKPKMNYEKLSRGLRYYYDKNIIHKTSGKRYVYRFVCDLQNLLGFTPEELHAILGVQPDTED
Method in brief: as §1

SPDEF = molecular target: T4, SPDEF (Homo sapiens, UniProt O95238 1-335)
T4 sequence: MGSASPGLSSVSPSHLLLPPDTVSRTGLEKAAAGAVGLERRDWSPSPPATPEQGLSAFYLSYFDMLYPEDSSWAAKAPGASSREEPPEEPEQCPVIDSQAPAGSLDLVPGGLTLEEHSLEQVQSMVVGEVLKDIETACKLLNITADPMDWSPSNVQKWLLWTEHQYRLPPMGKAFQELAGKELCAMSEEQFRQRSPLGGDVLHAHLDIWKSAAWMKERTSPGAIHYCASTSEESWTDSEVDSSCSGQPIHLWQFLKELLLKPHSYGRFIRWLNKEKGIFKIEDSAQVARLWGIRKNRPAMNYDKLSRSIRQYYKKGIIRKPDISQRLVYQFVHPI
Method in brief: as §1

ETV7 = molecular target: T5, ETV7 (Homo sapiens, UniProt Q9Y603 1-341)
T5 sequence: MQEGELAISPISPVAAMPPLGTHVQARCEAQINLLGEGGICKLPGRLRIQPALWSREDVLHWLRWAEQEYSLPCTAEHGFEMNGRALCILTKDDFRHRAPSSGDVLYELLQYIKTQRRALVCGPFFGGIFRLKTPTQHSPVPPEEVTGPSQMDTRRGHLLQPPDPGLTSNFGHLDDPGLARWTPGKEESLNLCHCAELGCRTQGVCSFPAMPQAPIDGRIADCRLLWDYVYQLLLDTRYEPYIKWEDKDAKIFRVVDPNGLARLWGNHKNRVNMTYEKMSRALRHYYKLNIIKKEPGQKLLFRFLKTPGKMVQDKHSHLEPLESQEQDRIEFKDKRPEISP
Method in brief: as §1

ELF5 = molecular target: T6, ELF5 (Homo sapiens, UniProt Q9UKW6-2 1-255)
T6 sequence: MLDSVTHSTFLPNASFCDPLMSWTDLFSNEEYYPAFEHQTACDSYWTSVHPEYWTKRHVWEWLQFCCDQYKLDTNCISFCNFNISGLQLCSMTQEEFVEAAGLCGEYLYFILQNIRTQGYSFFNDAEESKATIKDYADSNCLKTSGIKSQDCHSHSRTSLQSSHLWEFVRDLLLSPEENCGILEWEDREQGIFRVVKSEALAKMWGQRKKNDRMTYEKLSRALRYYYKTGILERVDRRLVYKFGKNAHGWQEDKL
Method in brief: as §1

ETV3 = molecular target: T7, ETV3 (Homo sapiens, UniProt P41162-2 1-143)
T7 sequence: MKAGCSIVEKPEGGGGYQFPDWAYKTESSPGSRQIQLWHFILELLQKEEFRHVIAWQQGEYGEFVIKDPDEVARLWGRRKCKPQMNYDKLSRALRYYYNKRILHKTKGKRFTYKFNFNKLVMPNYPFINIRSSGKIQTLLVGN
Method in brief: as §1

ETV6 = ETV6 (Homo sapiens, UniProt P41212 1-452)
ETV6, sequence (P41212 whole entry): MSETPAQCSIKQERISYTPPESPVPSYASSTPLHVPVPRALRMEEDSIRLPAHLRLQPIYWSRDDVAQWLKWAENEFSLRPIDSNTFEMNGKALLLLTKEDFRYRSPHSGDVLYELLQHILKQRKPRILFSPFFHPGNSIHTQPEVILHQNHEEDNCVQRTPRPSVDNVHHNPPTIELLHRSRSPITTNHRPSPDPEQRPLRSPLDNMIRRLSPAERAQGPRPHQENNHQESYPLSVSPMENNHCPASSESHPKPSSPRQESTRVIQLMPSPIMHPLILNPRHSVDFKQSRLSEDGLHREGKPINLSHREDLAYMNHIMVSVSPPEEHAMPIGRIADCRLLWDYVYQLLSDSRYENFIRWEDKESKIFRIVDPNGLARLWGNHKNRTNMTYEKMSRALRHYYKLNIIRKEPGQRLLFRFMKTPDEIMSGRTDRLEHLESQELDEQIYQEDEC
Method in brief: as §1

Row | Sequence | binding signal (ERF) | binding signal (ETV3L) | binding signal (ETS2) | binding signal (SPDEF) | binding signal (ETV7) | binding signal (ELF5) | binding signal (ETV3) | binding signal (ETV6)
1 | TTCACC | 1.41 fold enrichment (6-mer frequency, TF over GST control) | 1.32 fold enrichment (6-mer frequency, TF over GST control) | 1.35 fold enrichment (6-mer frequency, TF over GST control) | 1.32 fold enrichment (6-mer frequency, TF over GST control) | 1.3 fold enrichment (6-mer frequency, TF over GST control) | 1.32 fold enrichment (6-mer frequency, TF over GST control) | 1.48 fold enrichment (6-mer frequency, TF over GST control) | 1.35 fold enrichment (6-mer frequency, TF over GST control)
2 | TTCTTG | 1.56 fold enrichment (6-mer frequency, TF over GST control) | 1.56 fold enrichment (6-mer frequency, TF over GST control) | 1.39 fold enrichment (6-mer frequency, TF over GST control) | 1.28 fold enrichment (6-mer frequency, TF over GST control) | 1.48 fold enrichment (6-mer frequency, TF over GST control) | 1.39 fold enrichment (6-mer frequency, TF over GST control) | 1.47 fold enrichment (6-mer frequency, TF over GST control) | 1.38 fold enrichment (6-mer frequency, TF over GST control)
3 | CAAACC | 1.06 fold enrichment (6-mer frequency, TF over GST control) | 1.18 fold enrichment (6-mer frequency, TF over GST control) | 1.09 fold enrichment (6-mer frequency, TF over GST control) | 1.11 fold enrichment (6-mer frequency, TF over GST control) | 1.02 fold enrichment (6-mer frequency, TF over GST control) | 1.02 fold enrichment (6-mer frequency, TF over GST control) | 1.11 fold enrichment (6-mer frequency, TF over GST control) | 1.1 fold enrichment (6-mer frequency, TF over GST control)
4 | CGATCC | 1.33 fold enrichment (6-mer frequency, TF over GST control) | 1.18 fold enrichment (6-mer frequency, TF over GST control) | 1.2 fold enrichment (6-mer frequency, TF over GST control) | 1.4 fold enrichment (6-mer frequency, TF over GST control) | 1.1 fold enrichment (6-mer frequency, TF over GST control) | 1.2 fold enrichment (6-mer frequency, TF over GST control) | 1.24 fold enrichment (6-mer frequency, TF over GST control) | 1.23 fold enrichment (6-mer frequency, TF over GST control)
5 | TCGCGC | 1.12 fold enrichment (6-mer frequency, TF over GST control) | 1.02 fold enrichment (6-mer frequency, TF over GST control) | 1.12 fold enrichment (6-mer frequency, TF over GST control) | 1.14 fold enrichment (6-mer frequency, TF over GST control) | 1.23 fold enrichment (6-mer frequency, TF over GST control) | 1.03 fold enrichment (6-mer frequency, TF over GST control) | – | –
6 | ACGTTA | 1.17 fold enrichment (6-mer frequency, TF over GST control) | 1.12 fold enrichment (6-mer frequency, TF over GST control) | 1.15 fold enrichment (6-mer frequency, TF over GST control) | 1.06 fold enrichment (6-mer frequency, TF over GST control) | 1.09 fold enrichment (6-mer frequency, TF over GST control) | 1.06 fold enrichment (6-mer frequency, TF over GST control) | 1.16 fold enrichment (6-mer frequency, TF over GST control) | 1.12 fold enrichment (6-mer frequency, TF over GST control)
7 | CTCGCT | 1.78 fold enrichment (6-mer frequency, TF over GST control) | 1.87 fold enrichment (6-mer frequency, TF over GST control) | 1.67 fold enrichment (6-mer frequency, TF over GST control) | 1.62 fold enrichment (6-mer frequency, TF over GST control) | 1.54 fold enrichment (6-mer frequency, TF over GST control) | 1.55 fold enrichment (6-mer frequency, TF over GST control) | 1.51 fold enrichment (6-mer frequency, TF over GST control) | 1.64 fold enrichment (6-mer frequency, TF over GST control)
8 | TGTTCG | 1.2 fold enrichment (6-mer frequency, TF over GST control) | 1.01 fold enrichment (6-mer frequency, TF over GST control) | 1.15 fold enrichment (6-mer frequency, TF over GST control) | 1.03 fold enrichment (6-mer frequency, TF over GST control) | 1.15 fold enrichment (6-mer frequency, TF over GST control) | 1.03 fold enrichment (6-mer frequency, TF over GST control) | 1.01 fold enrichment (6-mer frequency, TF over GST control) | –
9 | TATGCG | 1.23 fold enrichment (6-mer frequency, TF over GST control) | 1.39 fold enrichment (6-mer frequency, TF over GST control) | 1.43 fold enrichment (6-mer frequency, TF over GST control) | 1.36 fold enrichment (6-mer frequency, TF over GST control) | 1.51 fold enrichment (6-mer frequency, TF over GST control) | 1.32 fold enrichment (6-mer frequency, TF over GST control) | 1.58 fold enrichment (6-mer frequency, TF over GST control) | 1.22 fold enrichment (6-mer frequency, TF over GST control)
10 | TGACAA | 1.23 fold enrichment (6-mer frequency, TF over GST control) | 1.34 fold enrichment (6-mer frequency, TF over GST control) | 1.27 fold enrichment (6-mer frequency, TF over GST control) | 1.21 fold enrichment (6-mer frequency, TF over GST control) | 1.31 fold enrichment (6-mer frequency, TF over GST control) | 1.23 fold enrichment (6-mer frequency, TF over GST control) | 1.26 fold enrichment (6-mer frequency, TF over GST control) | 1.23 fold enrichment (6-mer frequency, TF over GST control)
11 | ACCTGA | 1.14 fold enrichment (6-mer frequency, TF over GST control) | 1.04 fold enrichment (6-mer frequency, TF over GST control) | 1.03 fold enrichment (6-mer frequency, TF over GST control) | 1.14 fold enrichment (6-mer frequency, TF over GST control) | 1.03 fold enrichment (6-mer frequency, TF over GST control) | 1.07 fold enrichment (6-mer frequency, TF over GST control) | 1.07 fold enrichment (6-mer frequency, TF over GST control) | 1.09 fold enrichment (6-mer frequency, TF over GST control)
12 | ACTACA | 1.13 fold enrichment (6-mer frequency, TF over GST control) | 1.22 fold enrichment (6-mer frequency, TF over GST control) | 1.15 fold enrichment (6-mer frequency, TF over GST control) | 1.28 fold enrichment (6-mer frequency, TF over GST control) | 1.11 fold enrichment (6-mer frequency, TF over GST control) | 1.24 fold enrichment (6-mer frequency, TF over GST control) | 1.19 fold enrichment (6-mer frequency, TF over GST control) | 1.19 fold enrichment (6-mer frequency, TF over GST control)
13 | GAAGCA | 1.24 fold enrichment (6-mer frequency, TF over GST control) | 1.18 fold enrichment (6-mer frequency, TF over GST control) | 1.32 fold enrichment (6-mer frequency, TF over GST control) | 1.33 fold enrichment (6-mer frequency, TF over GST control) | 1.37 fold enrichment (6-mer frequency, TF over GST control) | 1.4 fold enrichment (6-mer frequency, TF over GST control) | 1.36 fold enrichment (6-mer frequency, TF over GST control) | 1.43 fold enrichment (6-mer frequency, TF over GST control)
14 | TCTGTT | 1.43 fold enrichment (6-mer frequency, TF over GST control) | 1.32 fold enrichment (6-mer frequency, TF over GST control) | 1.48 fold enrichment (6-mer frequency, TF over GST control) | 1.35 fold enrichment (6-mer frequency, TF over GST control) | 1.46 fold enrichment (6-mer frequency, TF over GST control) | 1.4 fold enrichment (6-mer frequency, TF over GST control) | 1.25 fold enrichment (6-mer frequency, TF over GST control) | 1.35 fold enrichment (6-mer frequency, TF over GST control)
15 | CTATGT | 1.08 fold enrichment (6-mer frequency, TF over GST control) | 1.06 fold enrichment (6-mer frequency, TF over GST control) | 1.16 fold enrichment (6-mer frequency, TF over GST control) | 1.12 fold enrichment (6-mer frequency, TF over GST control) | 1.3 fold enrichment (6-mer frequency, TF over GST control) | 1.1 fold enrichment (6-mer frequency, TF over GST control) | 1.15 fold enrichment (6-mer frequency, TF over GST control) | –
